According to PubChem BioAssay AID492947 (National Center for Advancing Translational Sciences (NCATS), 2010):
The whole screen tested about 330,000 compounds, of which about 80 (0.02%) were called active. Calls follow the shape of the dose curve; as a rule, active = well fitted activation curve with a large enough effect; inconclusive = small, poorly fitted or top-dose-only effect; inactive = flat fitted curve, though single readings scatter. Only a selection was taken, and actives are over-represented in it overall. Square brackets hold non-standard residues; d marks the D form. Peptide text beside a SMILES is read from it. * marks the point of attachment. PhAc = O=C(Cc1ccccc1)*

Target: Beta-2 adrenergic receptor (Homo sapiens) (UniProt P07550)
Sequence (P07550 whole entry, looked up): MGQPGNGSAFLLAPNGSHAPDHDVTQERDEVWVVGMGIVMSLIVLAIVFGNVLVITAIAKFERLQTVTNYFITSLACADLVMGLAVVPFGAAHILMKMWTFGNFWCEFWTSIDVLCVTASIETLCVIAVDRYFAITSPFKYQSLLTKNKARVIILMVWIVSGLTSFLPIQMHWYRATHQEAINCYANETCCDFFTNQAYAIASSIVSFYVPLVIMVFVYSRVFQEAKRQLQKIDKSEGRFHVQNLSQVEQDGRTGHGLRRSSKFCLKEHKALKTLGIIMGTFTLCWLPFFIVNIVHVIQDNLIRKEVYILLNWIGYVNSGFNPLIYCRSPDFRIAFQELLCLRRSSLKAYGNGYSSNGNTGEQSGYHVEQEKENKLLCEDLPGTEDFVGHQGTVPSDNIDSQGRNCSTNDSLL
Assay: qHTS assay of beta-arrestin-biased ligands of beta2-adrenergic receptor; also: nearly all actives have a fitted effect of over 65% in size;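 as to activation: 0% = DMSO controls and full agonism = EC100 isoproterenol or metaproterenol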
Details: beta-arrestin recruitment to beta2AR, cell-based reporter; series mostly up to 46.1 µM; activation: at the top concentration
From the text: NIH Molecular Libraries Probe Production Network [MLPCN]
NIH Chemical Genomics Center [NCGC]
PI: Bryan Roth and Bob Lefkowitz
The concept of biased agonism is an emerging concept of molecular pharmacology which proposes that seven transmembrane receptors (7TMRs) or G protein-coupled receptors (GPCRs), exist in multiple signaling conformations and complexes and that ligands (either agonists or antagonists) can induce signaling biased responses for distinct signal transduction cascades.
Furthermore, accumulating evidence over the last decade has drawn attention to a novel function of beta-arrestins as signal transducers that scaffold various signaling molecules upon activation of 7TMRs. […] This beta-arrestin-biased signaling presumably leads to distinct physiological outcomes from those by G protein activation.
Additionally, the active receptor conformations which […] on this beta-arrestin signaling are likely different from those activating G protein signaling
The goal of this screening project will be to discover and optimize novel beta-arrestin-biased ligands for beta2-AR signaling. A luminescent cell-based assay for beta2-AR-mediated agonism, known as the Tango assay, has been validated in which ligand binding of a recombinant beta2-AR and subsequent recruitment of a recombinant beta-arrestin lead to the release of the transcriptional activator tTA, which upregulates transcription of a tTA-responsive luciferase gene. […] Compounds were screened as a concentration-titration series that ranged from 46 microM to 0.6 nM.
NCGC Assay Protocol Summary:
Tango cells were dispensed into white, solid, tissue-culture-treated 1536-well plates at 1500 cells/well in DMEM, containing 1% fetal bovine serum (FBS). Then, 23 nL of compounds or DMSO were delivered to each well using a pin tool. Plates were incubated at 37 degrees C, 5% CO2 for 18 hr. Then 2.5 uL luminescent substrate mix (in-house prepared: 150 mM Tris-Cl, pH 7.6, 3 mM MgCl2, 1% Triton X-100, 5 mM DTT, 0.5 mM CoA, 0.15 mM ATP, 0.44 mM D-luciferin, final concentrations) was added to each well. Plates were then incubated for 15 minutes at room temperature, and subsequently measured on a ViewLux plate reader for luminescent signal using a clear filter with a 10 second exposure and 2x binning. The %Activity was determined from the corrected luminescence values.
Concentration-response curves were fitted to the signals arising from the resulting luminescence. The concentration-effect curves were then classified based on curve quality (r2), response magnitude and degree of measured activity, and compounds were subsequently categorized based on their curve class.
Keywords: biased agonism, beta2-AR, beta-arrestin, GPCR, 7TMR, Tango, luminescence, MLSMR, MLPCN, NIH Roadmap, qHTS, NCGC
Potency is read from the fitted curve at half-maximal effect.

activation, inactive:
CN(C(=O)CSc1nnc(-c2ccc(C(C)(C)C)cc2)n1C)C1CCS(=O)(=O)C1 (stereo not drawn) -0.268%
CC1CN(CCCOc2ccccc2-c2ccccc2)CC(C)O1 (stereo not drawn) -0.144%
CCN(Cc1ccccc1)C(=O)CSc1nc(C)cc2c1C(=O)OC2 0.268%
COc1ccc2ccccc2c1CNCc1ccccn1 0.39%
CC(C)[C@H](NC(=O)c1ccc(F)cc1)C(=O)OCC(=O)NC(=O)c1cccn1C -0.698%
COc1cc(NC(=O)c2ccc(-c3csc(C)n3)cc2)c(OC)cc1Cl -0.0491%
CCC(C)NC(=O)c1nn(C)c(=O)c2ccccc12 (stereo not drawn) 0.002%
O=C(CSc1ccc(-c2ccc(-n3cccn3)cc2)nn1)Nc1ccc([N+](=O)[O-])cc1 -0.051%
CCOC(=O)C1CCN(C(=O)COC(=O)C2CCN(S(=O)(=O)c3ccc4c(c3)OCCO4)CC2)CC1 -0.237%
Cc1ccc(/C=N/NC(=O)CN2CCN(Cc3ccccc3)CC2)s1 5.3%
COc1ccc(N=Nc2c(-c3ccc(OC)cc3)[nH]oc2=O)cc1 0.159%
[O-][N+]12CCCCC1CCCC2CO (stereo not drawn) -1.12%
Cc1ccc(SCC(=O)NNC(=O)c2ccc(S(C)(=O)=O)cc2)cc1 -1.22%
COc1ccc(Cn2c(-c3ccc(Cl)cc3)c[n+]3ccccc23)cc1 -0.0012%
CCN(CC)Cc1csc2ccc(Br)cc12 0.52%
COC(=O)C1(C)NC(c2ccc(C)cc2)C2C(=O)N(c3ccc(F)cc3)C(=O)C21 (stereo not drawn) -0.0353%
COc1ccc(NC(=O)Cn2c(-c3ccc(OC)cc3)cn(-c3ccc(C)cc3)c2=O)cc1 3%
CCOc1ccc2c(c1)c(=O)c(S(=O)(=O)c1ccc(C)cc1)cn2CC -0.562%
O=C(COc1ccc(Cl)cc1)NCc1nnc(SCC(=O)NCC2CCCO2)o1 (stereo not drawn) 0.293%
Cc1ccc(NC(=O)CN(C)C(=O)COC(=O)c2nccnc2N)cc1 -0.155%
CC(C)C(c1nnnn1C(C)(C)C)N1CCN(Cc2cccnc2)CC1 (stereo not drawn) 0.227%
Cc1ccc(C(=O)N2CC(=O)Nc3ccc(F)cc3C2c2ccc(F)cc2)cc1 (stereo not drawn) 0.502%
CC(C)CC[n+]1ccn(C2=C([O-])c3ccccc3C(=O)/C2=N\S(=O)(=O)c2ccccc2)c1 -0.852%
CCN(CC(=O)Nc1ccccc1C(F)(F)F)C(=O)CSCc1c(C)noc1C 0.203%
CCOC(=O)c1sc(N)c(C#N)c1COC(=O)C1=COCCO1 -0.132%
CC1Cc2ccccc2N1C(=O)Cn1cnc2ccccc2c1=O (stereo not drawn) -1.41%
O=C(Nc1c(-c2ccccc2)nc2c(Br)cc(Br)cn12)c1ccco1 -0.134%
CC1(C)O[C@H]2CC(=O)OCC23[C@H]2CC[C@@]4(C)[C@H](c5ccoc5)OC(=O)[C@H]5O[C@]54[C@]2(C)C(=O)C[C@@H]13 (stereo partly drawn) -0.047%
O=C(c1cc2ccccc2o1)N1CCN(c2cccc(C(F)(F)F)c2)CC1 -0.96%
CC(=O)c1cccc(NC(=O)CN2C(=O)c3cccnc3Oc3ccc(Cl)cc32)c1 -0.648%
COc1ccc([N+](=O)[O-])cc1NC(=O)C(C)OC(=O)C1c2ccccc2Oc2ccccc21 (stereo not drawn) -0.921%
C=CCn1c(SCC(=O)NC23CC4CC(CC(C4)C2)C3)nc(O)cc1=O -0.0159%
Cc1ccccc1NC(=O)C(C)OC(=O)CCC(=O)N(CC(C)C)c1c(N)n(CC(C)C)c(=O)[nH]c1=O (stereo not drawn) -0.281%
COc1ccc(CNS(=O)(=O)c2cc3c4c(c2)CCN4C(=O)CC3)cc1 0.0665%
CN(CC(=O)Nc1ccc(F)c(F)c1F)C(=O)Cn1cnc2c1c(=O)n(C)c(=O)n2C -0.0001%
COc1ccccc1OCc1ccc(C(=O)NC(C)c2ccccc2)o1 (stereo not drawn) -0.353%
CC1CCN(c2oc(-c3ccccc3F)nc2C#N)CC1 -0.667%
CC(=O)N/C(=C\c1ccccc1)C(=O)OC(C)C(=O)N(C)c1ccccc1 (stereo not drawn) -0.203%
FC(F)(F)c1cc(C(F)(F)F)c2ccc(N3CCN(c4ccccc4)CC3)nc2n1 0.785%
CC(C)(C)CC(C)(C)NCC(O)COCCOc1ccc(Br)cc1 (stereo not drawn) -1.41%
C=CCNC(=S)N/N=C/c1ccc(OCc2ccccc2)cc1 0.0669%
Cc1cc(NC(=O)CSc2nccn2-c2ccc([N+](=O)[O-])cc2)no1 -0.528%
CC1CC(c2ccccc2)n2nc(NC(=O)c3cccs3)nc2N1 (stereo not drawn) -0.19%
O=C(Cn1nnc2ccccc2c1=O)Nc1cc(C(F)(F)F)ccc1N1CCOCC1 -0.629%
CNc1nccc(-c2ccc(Cl)cc2)c1C#N -0.419%
CCOC(=O)N1CCC(NC(=O)CCc2cn(C)c3ccccc23)CC1 -0.0838%
COc1ccccc1CNS(=O)(=O)CC12CCC(CC1=O)C2(C)C (stereo not drawn) 0.226%
COc1ccc(C(=O)N(CCN2CCOCC2)CC(=O)NC2CCCC2)cc1OC -0.299%
Cc1ccc(C(C(=O)NCC2CCCO2)N(C(=O)c2snc(C(N)=O)c2N)c2ccc(C(C)C)cc2)o1 (stereo not drawn) 0.458%
CC1CCCC(NC(=O)c2cc(-c3ccncc3)nc3ccccc23)C1C (stereo not drawn) -0.497%
CCOC(=O)CC1COCCN1C(=O)c1cc(COc2ccc(F)c(F)c2)on1 (stereo not drawn) 0.384%
COC/C=C/C1=CC2=CC(=O)C(C)(OC(=O)CCC(=O)OC)C(=O)C2=CO1 (stereo not drawn) 0.0713%
O=C(CCn1nnnc1CN1CCOCC1)N1CCC(c2ccccc2Cl)C1 (stereo not drawn) -0.681%
CC(=O)Oc1ccc(-c2cccc(C(=O)N3CCCCC3)c2)cc1 -0.158%
CC1(C)CC(=O)C(C=NCc2cccnc2)=C(O)C1 0.219%
N#C/C(=C\c1cccnc1)C(=O)Nc1ccc(SC(F)F)cc1 -0.913%
COc1ccc(OC)c(CNC(=O)Cn2nc(C)c3c(C)n(-c4ccc(C)cc4)nc3c2=O)c1 -0.685%
Cc1ccc(NN=Nc2nc3c([nH]2)c(=O)n(C)c(=O)n3C)cc1 -0.313%
COc1ccc(CNC(=O)C(C)NCc2ccccc2Cl)cc1 (stereo not drawn) 0.288%
O=C(Cc1ccc(Cl)cc1)NC(=S)Nc1ccccc1O -0.0954%
Cc1ccccc1CCNC(=O)C1CCC(=O)N(Cc2ccc(Cl)cc2)C1 (stereo not drawn) -0.532%
CC(C)OCCCNC(=O)c1ccc(C2SCC(=O)N2Cc2ccco2)cc1 (stereo not drawn) 0.272%
COc1ccc(Cl)cc1S(=O)(=O)N1CCC(O)(c2ccc(Cl)cc2)CC1 -0.567%
Cc1nc2scc(-c3cccs3)c2c(=O)n1N -1.83%
CCOc1ccc(OCC)c(NC(=O)CSc2nnc(Cn3cnc4ccccc43)n2C)c1 -0.211%
CCCCOC(=O)Nc1nccs1 0.2%
CC(OC(=O)CNS(=O)(=O)/C=C/c1ccccc1)C(=O)Nc1ccc(S(=O)(=O)N2CCCC2)cc1 (stereo not drawn) -0.924%
COC(=O)c1ccc(-c2c(-c3ccccc3)ncc3cc(OC)c(OC)cc23)cc1 0.148%
Cc1ccc(CN2CCN(Cc3ccc(OCCO)cc3)CC2CCO)o1 (stereo not drawn) -0.418%
Cc1ccc(S(=O)(=O)N(C)CC(=O)NCCc2c[nH]c3ccccc23)cc1 -0.865%
CCOC(=O)Cc1ncccc1C(=O)Nc1ccc(OC(F)(F)F)cc1 0.342%
CCCn1c(C(Cc2ccccc2)NC(=O)COC)nc2ccccc21 (stereo not drawn) 0.278%
O=C(Oc1ccc(Br)cc1C(=S)N1CCOCC1)c1cccc([N+](=O)[O-])c1 0.418%
CCCN1CCN(C(=O)Cn2ncc3ccccc32)CC1 -1.82%
OC(COCC1COc2ccccc2O1)CN1CCN(c2ccc(F)cc2)CC1 (stereo not drawn) -0.322%
Cc1cc(Cl)ccc1NC(=S)N1CCC(C(N)=O)(N2CCCCC2)CC1 -0.676%
COc1cc(C2C3=C(CCCC3=O)OC3=C2C(=O)CCC3)ccc1OCC(=O)Nc1ccccc1 -0.63%
Cc1noc(C)c1C(=O)OCC(=O)N1CCN(S(=O)(=O)c2ccc3ccccc3c2)CC1 -0.677%
Cc1ccc(S(=O)(=O)NCCC(=O)NNC(=O)C2COc3ccccc3O2)cc1 (stereo not drawn) -0.347%
O=C(Cn1cncn1)N/N=C/c1c2ccccc2cc2ccccc12 0.226%
CCOc1ccc(N(CC(=O)NCCc2ccc(F)cc2)S(=O)(=O)c2ccccc2)cc1 -0.258%
CCOCCCNC(=O)c1cn(CC(C)C)c(=O)c2c1c1ccccc1n2C -0.285%
CSCC[C@H](NC(=O)NC1CCCC1)C(=O)O 0.222%
COc1ccc(CC(NC(C)=O)C(=O)NC2CCN(C(=O)C3CC3)CC2)cc1OC (stereo not drawn) 0.0754%
O=C(NCc1ccccc1)C1CCCN(c2nc3ccsc3c(=O)s2)C1 (stereo not drawn) 0.0158%
CCn1cc(C(=O)Nc2cc(C)ccc2C)c(=O)c2ccc(C)nc21 0.25%
CCOC(=O)c1c(NC(=O)Cn2nc(C(F)(F)F)cc2C)sc2c1CCC2 -0.382%
COc1ccc2c(c1)CCc1cn3ncc(C#N)c3nc1-2 -0.718%
Cc1nn(-c2ccccc2)c2sc(C(=O)N(Cc3ccco3)C(C)C(=O)NC(C)(C)C)cc12 (stereo not drawn) -0.496%
CCOC(=O)N1CCC(N(CCOC)C(=O)Nc2ccc(C)c(C)c2)CC1 -1.07%
O=S(=O)(O)CCN1CCOCC1 -0.0424%
CC(C)C[C@@H](NC(=O)[C@H]1CCCN1C(=O)Cc1ccccc1)C(N)=O (PhAc-[dP]-[dL]-NH2) 0.667%
Cc1cc(OCCOc2cccc3cccnc23)c(C)cc1Cl 0.256%
CN(c1cccc(NC(=O)c2ccc(CN3CCc4ccccc4C3)cc2)c1)S(C)(=O)=O -0.688%
CC1CCC2(CC1)NC(=O)N(Cc1nnc(-c3cccs3)o1)C2=O (stereo not drawn) 0.245%
Cn1cc(CCC(=O)NC2CC2)c2ccccc21 -0.249%
Cn1c(SCC(=O)Nc2ccc(Cl)cc2)nc(O)cc1=O -0.732%
Cc1cc(S(=O)(=O)c2cc3ccc(O)c(C)c3oc2=O)ccc1F 0.271%
CC1(C)CC(N(Cc2ccccc2)C(=O)Cc2ccccc2)CCO1 (stereo not drawn) 0.0559%
Cc1csc2ncc(C(=O)N(Cc3ccccc3)c3ccccn3)c(=O)n12 -0.435%
Cc1ccccc1C1=NC(C(F)(F)F)(C(F)(F)F)c2c(n(-c3ccc(F)cc3)c(=O)[nH]c2=O)N1 2.31%
CC1CCC(C(C)C)C(=O)/C1=C\c1ccc(NC(=O)CCC(=O)O)cc1 (stereo not drawn) -0.303%

Potency, active:
C=CCNC(=S)N/N=C/c1ccc(C)s1 5.62 µM
